Test results: PubChem BioAssay AID1159580 (chemical genetic matrix, 2015)
Where “and” joins values, the source holds several entries; their conditions need not be identical. Equal entries are not always repeated. The campaign covered roughly 5,500 compounds. About 2,000 (36%) were called active. Another 18% or so got no clear call; they are omitted. Rule as the data show it: active = normalized growth mostly below about 0.91 (no sharp cut-off); inconclusive = no clear call, values can overlap the other calls; inactive = mostly above about 0.92. Some of the results follow.

Assay: chemical genetic growth profiling, strain panel (AID 1159580);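 also: tested at 20 µM; growth read once vehicle control cultures reached saturation at 30 °C; 1 = growth at the plate median or of vehicle wells; lower values mean less growth of the strain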
Conditions: S. cerevisiae deletion strains, growth OD

Measured: normalized growth

C[N+]1(CCCCC[N+]2(C)CCCC2)CCCC1
inactive: locus YAL013W, strain DEP1, active compounds read low 1 and 0.986 | locus YAL021C, strain ccr4, active compounds read low 0.99 | locus YAL026C, strain drs2, active compounds read low 0.995 | locus YAL030W, strain snc1, active compounds read low 1 | locus YAL040C, strain CLN3, active compounds read low 0.976 | locus YBL061C, strain skt5, active compounds read low 0.998 | locus YBR009C, strain hhf1, active compounds read low 1 | locus YBR021W, strain FUR4, active compounds read low 1.01 | locus YBR023C, strain chs3, active compounds read low 0.989 | locus YBR171W, strain sec66, active compounds read low 1 | locus YBR229C, strain ROT2, active compounds read low 1.01 | locus YBR231C, strain swc5, active compounds read low 0.986 | locus YBR279W, strain paf1, active compounds read low 0.993 | locus YCL011C, strain gbp2, active compounds read low 0.993 | locus YCL016C, strain dcc1, active compounds read low 0.993 | locus YCL029C, strain bik1, active compounds read low 1.04 | locus YCL061C, strain MRC1 (second series), active compounds read low 0.994 | locus YCL061C, strain MRC1, active compounds read low 0.995 | locus YCL069W, strain vba3, active compounds read low 1 | locus YCR088W, strain abp1, active compounds read low 0.999 | locus YDL005C, strain med2, active compounds read low 0.983 | locus YDL035C, strain GPR1, active compounds read low 1.01 | locus YDL040C, strain nat1, active compounds read low 0.989 | locus YDL074C, strain BRE1, active compounds read low 1.02 | locus YDL101C, strain DUN1, active compounds read low 1.01 | locus YDL134C, strain PPH21, active compounds read low 1.01 | locus YDL185W, strain tfp1, active compounds read low 1.01 | locus YDL192W, strain arf1, active compounds read low 1.02 | locus YDR001C, strain nth1, active compounds read low 1 | locus YDR069C, strain doa4, active compounds read low 0.995 | locus YDR101C, strain arx1, active compounds read low 1.01 | locus YDR137W, strain rgp1, active compounds read low 1.04 | locus YDR150W, strain NUM1, active compounds read low 1 | locus YDR159W, strain sac3, active compounds read low 0.991 | locus YDR162C, strain NBP2, active compounds read low 1.01 | locus YDR195W, strain ref2 0.922 | locus YDR297W, strain sur2, active compounds read low 1.01 | locus YDR318W, strain mcm21, active compounds read low 1.02 | locus YDR334W, strain swr1, active compounds read low 0.991 | locus YDR335W, strain msn5, active compounds read low 0.991 | locus YDR363W, strain ESC2, active compounds read low 0.985 | locus YDR388W, active compounds read low 1.01 | locus YDR392W, strain spt3, active compounds read low 1.01 | locus YDR502C, strain sam2, active compounds read low 1.01 | locus YEL003W, strain gim4, active compounds read low 0.997 | locus YEL037C, strain rad23, active compounds read low 0.994 | locus YEL061C, strain CIN8 (second series), active compounds read low 0.991 | locus YEL061C, strain CIN8, active compounds read low 1 | locus YER002W, strain NOP16, active compounds read low 1.01 | locus YER015W, strain faa2, active compounds read low 0.993 | locus YER016W, strain bim1, active compounds read low 0.995 | locus YER110C, active compounds read low 1.02 | locus YER111C, strain swi4, active compounds read low 0.983 | locus YER155C, strain BEM2 (second series), active compounds read low 0.996 | locus YER155C, strain BEM2, active compounds read low 0.997 | locus YER167W, strain BCK2, active compounds read low 1 | locus YFR010W, strain ubp6, active compounds read low 0.998 | locus YGL078C, strain dbp3, active compounds read low 1.01 | locus YGL086W, strain mad1, active compounds read low 0.996 | locus YGL167C, strain pmr1, active compounds read low 1 | locus YGL173C, strain kem1, active compounds read low 1 | locus YGL227W, strain vid30, active compounds read low 0.984 | locus YGL240W, strain doc1, active compounds read low 0.988 | locus YGL248W, strain PDE1, active compounds read low 1.02 | locus YGL253W, strain hxk2, active compounds read low 0.987 | locus YGR078C, strain PAC10, active compounds read low 1.02 | locus YGR135W, strain pre9, active compounds read low 1.01 | locus YGR229C, strain SMI1, active compounds read low 1.01 | locus YGR252W, strain gcn5, active compounds read low 1 | locus YHR013C, strain ard1, active compounds read low 0.962 | locus YHR027C, strain rpn1, active compounds read low 0.998 | locus YHR030C, strain SLT2, active compounds read low 1.01 | locus YHR079C, strain IRE1 (second series), active compounds read low 1.02 | locus YHR094C, strain hxt1, active compounds read low 1.01 | locus YHR129C, strain ARP1, active compounds read low 1.01 | locus YHR142W, strain chs7, active compounds read low 0.997 | locus YHR200W, strain rpn10, active compounds read low 1 | locus YIL066C, strain RNR3, active compounds read low 1.01 | locus YIL073C, strain SPO22, active compounds read low 1.05 | locus YIL125W, strain kgd1, active compounds read low 1.02 | locus YIR030C, strain dcg1, active compounds read low 1.01 | locus YJL092W, strain hpr5, active compounds read low 0.997 | locus YJL095W, strain BCK1 (second series), active compounds read low 0.993 | locus YJL095W, strain BCK1, active compounds read low 1.03 | locus YJL115W, strain asf1, active compounds read low 0.988 | locus YJL129C, strain trk1, active compounds read low 0.992 | locus YJL134W, strain LCB3, active compounds read low 1 | locus YJL154C, strain vps35, active compounds read low 0.995 | locus YJL164C, strain tpk1, active compounds read low 0.995 | locus YJL166W, strain qcr8, active compounds read low 0.999 | locus YJL168C, strain set2, active compounds read low 1.01 | locus YJL187C, strain SWE1 (second series), active compounds read low 1.02 | locus YJL187C, strain SWE1, active compounds read low 1
